Records with an inconclusive call do not appear. Active and inactive are the calls of the source. Calls come from the whole dose curve; as a rule, active = well fitted curve in the direction sought with a large enough effect; inconclusive = small, poorly fitted or top-dose-only effect, or another doubt; inactive = no such curve, though single readings can be large or run the other way.

This is an account of results in PubChem BioAssay AID1671192 (National Center for Advancing Translational Sciences (NCATS), 2021).

Sequence of Polyunsaturated fatty acid lipoxygenase ALOX15 (Homo sapiens) (P16050 whole entry, looked up): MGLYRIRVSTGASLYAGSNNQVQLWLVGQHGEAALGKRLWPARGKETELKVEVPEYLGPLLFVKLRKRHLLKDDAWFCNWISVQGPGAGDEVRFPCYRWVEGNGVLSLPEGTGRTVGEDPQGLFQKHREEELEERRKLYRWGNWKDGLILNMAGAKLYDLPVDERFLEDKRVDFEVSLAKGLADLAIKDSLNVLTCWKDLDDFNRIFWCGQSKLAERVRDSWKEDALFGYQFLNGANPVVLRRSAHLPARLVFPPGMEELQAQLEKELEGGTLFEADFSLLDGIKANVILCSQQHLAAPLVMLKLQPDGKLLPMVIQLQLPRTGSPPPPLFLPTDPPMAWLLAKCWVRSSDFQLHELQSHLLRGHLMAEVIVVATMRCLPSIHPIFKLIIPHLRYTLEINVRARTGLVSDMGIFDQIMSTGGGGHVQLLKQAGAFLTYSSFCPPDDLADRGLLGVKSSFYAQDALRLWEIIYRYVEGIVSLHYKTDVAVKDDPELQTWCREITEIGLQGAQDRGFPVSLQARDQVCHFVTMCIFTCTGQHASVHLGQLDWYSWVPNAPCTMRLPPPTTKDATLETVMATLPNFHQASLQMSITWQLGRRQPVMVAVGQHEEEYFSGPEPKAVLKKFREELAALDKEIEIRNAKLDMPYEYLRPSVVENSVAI

The experiment concerns the target Polyunsaturated fatty acid lipoxygenase ALOX15 (Homo sapiens) (UniProt P16050). As to the kind of experiment: Counterscreen qHTS for inhibitors of human arachidonate 12S-lipoxygenase (ALOX12): ALOX15 Assay. Conditions: purified ALOX15 enzyme activity; series mostly up to 110 µM. An outline of the steps: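 Purified human ALOX15 (15hLO-1) at 40 nM in 25 mM HEPES, 0.01% Triton X-100, pH 7.5, preincubated with compound 15 min at RT. Then 50 uM arachidonic acid for 30 min; hydroperoxide detected by Fe-xylenol orange as the 573/405 nm absorbance ratio.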
As for `O=C1NCc2ccccc2CC12CCN(Cc1c(F)cccc1Cl)CC2`, the compound was classed as inactive. The value for `O=[S+]([O-])(c1ccccc1)N1CC(Oc2ccc3c(c2)OCO3)C1` was “inactive”. Then `C[S+](=O)([O-])N1Cc2ccccc2CC2(CCCCN2CC2CCNCC2)C1` (stereo not drawn), with “inactive”. The value for `CCC(=O)N1Cc2ccccc2CC2(CCCN(CC3CCNCC3)C2)C1` (stereo not drawn) was “inactive”; that for `COCCNc1ncnc2c1CN(C1CCNCC1)C(=O)CN2C` was “inactive”; that for `Cc1cc(C(=O)NC2CC2)c2c(C3CCNCC3)noc2n1` was “inactive”. For the compound `O=C(c1ccc2c(c1)OCO2)N1CCC2(CC1)C(=O)Nc1ccccc12`, the outcome was inactive. The value for `CNC(=O)c1cn2c(n1)CN(C(=O)OC)CC2` was “inactive”; that for `O=C1NCc2ccccc2CC12CCCN(CCCc1ccccc1)C2` (stereo not drawn) was “inactive”. The value for `Cc1cc(C(=O)NCc2ccncc2)c2c(C3CCNCC3)noc2n1` was “inactive”; that for `COc1ccc(NCCN2CCCC2)cc1` was “inactive”. The value for `O=C(O)c1cccc(-c2ccsc2)c1` was “inactive”. Take `O=C(c1ccc2c(c1)OCO2)N1CCC(c2nnc3n2CCNC3)CC1`: the compound was classed as inactive.

With `CN1CC(=O)N(C2CCCNCC2)Cc2c1ncnc2N1CCN(Cc2ccccc2)CC1` (stereo not drawn), the result was inactive. Take `CC(C)OCCCNc1ncnc2c1CN(C1CCCNCC1)C(=O)CN2C` (stereo not drawn): the compound was called inactive. As for `CN1CC(=O)N(C2CCNCC2)Cc2c1ncnc2N1CCCCC1`, the call was inactive.

Consider `O=C1NCc2ccccc2CC12CCN(Cc1cccc(Br)c1)C2` (stereo not drawn), for which the outcome was inactive. Take `O=C(c1ccncc1)N1CCCC(c2nnc3n2CCNC3)C1` (stereo not drawn): the compound was classed as inactive. On to `O=C1NCc2ccccc2CC12CCN(Cc1ccc(Cl)s1)C2` (stereo not drawn), for which the result was inactive. On to `COc1ccc(N2CC3CCC(C2)N3Cc2cccc(Cl)c2)cc1`, for which the call was inactive. The value for `O=C1NCc2ccccc2CC12CCN(Cc1c(F)cccc1F)C2` (stereo not drawn) was “inactive”. The value for `CCC(CC)Nc1ncnc2c1CN(C1CCCNCC1)C(=O)CN2C` (stereo not drawn) was “inactive”. The value for `O=Cc1cccc(N2CCN(C(=O)c3ccc4c(c3)OCO4)CC2=O)c1` was “inactive”; that for `CN1CC(=O)N(C2CCCNCC2)Cc2c1ncnc2N1CCCC(CO)C1` (stereo not drawn) was “inactive”.

For the compound `COc1cccc(CNc2ncnc3c2CN(C2CCCNCC2)C(=O)CN3C)c1` (stereo not drawn), the result was inactive.

As to `COc1cccc(N2C(=O)NC(=NC3CCCC3)C23CCN(Cc2ccsc2)C3)c1` (stereo not drawn), the result was inactive.

As for `CC(C)(C)OC(=O)N1CC(Nc2ccc(O)cc2)C1`, the compound was classed as inactive. Then `O=C(c1ccccc1)N1CCn2c(nn(-c3cccc(Cl)c3)c2=O)C1`, with “inactive”; and `CN1CC(=O)N(C2CCCNCC2)Cc2c1ncnc2N1CCCCC1` (stereo not drawn), with “inactive”. In the case of `CCOc1ccccc1CN1CCCCC12Cc1ccccc1CNC2=O` (stereo not drawn), the call was inactive. Then `NCCC(=O)N1Cc2ccccc2CC2(CCCCN2CC2CCNCC2)C1` (stereo not drawn), with “inactive”. Turning to `CN1CC(=O)N(C2CCCNC2)Cc2c1ncnc2N1CCN(Cc2ccccc2)CC1` (stereo not drawn), the result was inactive.

For the compound `CSc1ccc(-c2ccccc2C=O)cc1`, the compound was classed as inactive. Then `O=C1NCc2ccccc2CC12CCN(CCCc1ccccc1)CC2`, with “inactive”. Take `CN1CC(=O)N(C2CCCNC2)Cc2c(NC3CCCCC3O)ncnc21` (stereo not drawn): the compound was classed as inactive. The value for `CN1CC(=O)N(C2CCNCC2)Cc2c(NCCc3cccc(F)c3)ncnc21` was “inactive”; that for `CN1CC(=O)N(C2CCNC2)Cc2c1ncnc2N1CCC(N2CCCCC2)CC1` (stereo not drawn) was “inactive”. Consider `CN(C)CCC(=O)N1Cc2ccccc2CC2(CCCN(C)C2)C1` (stereo not drawn), for which the call was inactive.
